Potency data for 72 compounds are collected here from PubChem BioAssay AID504339 (National Center for Advancing Translational Sciences (NCATS), 2011).

Out of some 390,000 compounds screened, about 17,000 (4.4%) were called active. About 8% were inconclusive and are not listed. Calls come from the whole dose curve; as a rule, active = well fitted inhibition curve with a large enough effect; inconclusive = small, poorly fitted or top-dose-only effect; inactive = no such curve, though single readings can be large or run the other way. The entries come from a sample that favours actives as a whole. Where a call stands in place of a potency, no number is given.
Potency is the fitted concentration of half-maximal effect.

Lysine-specific demethylase 4A (Homo sapiens), sequence (O75164 whole entry, looked up, the tested form may be a part): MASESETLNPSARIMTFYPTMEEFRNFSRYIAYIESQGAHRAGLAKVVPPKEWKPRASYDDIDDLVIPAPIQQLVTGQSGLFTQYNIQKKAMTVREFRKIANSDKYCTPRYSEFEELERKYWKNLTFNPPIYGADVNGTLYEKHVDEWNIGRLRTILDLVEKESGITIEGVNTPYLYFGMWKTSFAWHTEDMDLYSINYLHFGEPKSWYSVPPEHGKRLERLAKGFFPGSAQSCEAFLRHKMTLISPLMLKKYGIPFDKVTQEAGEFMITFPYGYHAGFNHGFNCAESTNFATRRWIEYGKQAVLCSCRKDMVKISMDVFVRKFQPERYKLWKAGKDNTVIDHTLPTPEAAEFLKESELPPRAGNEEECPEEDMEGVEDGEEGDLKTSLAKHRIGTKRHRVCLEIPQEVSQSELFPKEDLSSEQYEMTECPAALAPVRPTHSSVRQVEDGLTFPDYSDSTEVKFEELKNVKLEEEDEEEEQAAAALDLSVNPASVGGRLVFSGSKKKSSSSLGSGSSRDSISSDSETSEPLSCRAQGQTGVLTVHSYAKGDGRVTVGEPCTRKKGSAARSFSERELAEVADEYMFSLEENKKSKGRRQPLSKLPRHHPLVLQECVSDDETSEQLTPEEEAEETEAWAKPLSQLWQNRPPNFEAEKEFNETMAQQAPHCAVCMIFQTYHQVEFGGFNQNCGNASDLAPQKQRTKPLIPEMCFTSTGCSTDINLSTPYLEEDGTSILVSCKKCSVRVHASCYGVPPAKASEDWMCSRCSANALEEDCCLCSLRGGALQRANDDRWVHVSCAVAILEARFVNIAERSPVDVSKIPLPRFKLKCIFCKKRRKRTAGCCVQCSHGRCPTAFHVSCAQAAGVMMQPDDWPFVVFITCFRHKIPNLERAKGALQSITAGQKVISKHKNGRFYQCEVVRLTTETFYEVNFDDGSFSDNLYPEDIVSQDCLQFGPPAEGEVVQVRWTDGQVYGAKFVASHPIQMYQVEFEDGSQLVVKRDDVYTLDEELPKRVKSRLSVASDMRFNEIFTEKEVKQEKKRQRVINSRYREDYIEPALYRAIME

The assay addresses Lysine-specific demethylase 4A (Homo sapiens) (UniProt O75164). Briefly: qHTS Assay for Inhibitors of JMJD2A-Tudor Domain. Note: nearly all actives have a fitted effect of over 50% in size. Conditions: AlphaScreen JMJD2A-Tudor / H3K4me3 peptide binding; series mostly up to 114 µM. The source says:
JMJD2A is a jumonji-domain-containing lysine demethylase that uses Fe(II) together with 2-OG to effect oxidative demethylation of histones. Methylation is one of many […] modification that affect epigenetic transcription. […] It is proposed that the functions of JmjD2A binding to the histones, is to maintain marks after they are installed and to spread the modifications by […], establishing a self-propagating cycle for rapid methylation over a large area of chromatin. […] Thus, small molecule targeting of the JMJD2A-tudor domain interaction with its target methylhistone mark is expected to enable sophisticated experiments probing the fine regulatory pathways leading to selective demethylation of a given methyllysine locus based on the methylation state of adjacent histone marks. A quantitative high throughput AlphaScreen has been developed to identify small molecule inhibitors based on a protocol published by NCGC and SGC [4].
Although AlphaScreen has significant advantages with its utility in a variety of epigenetic target assays, the primary screening data provided in this deposition should be used with caution due to the prevalence of screening artifacts. The top compound concentration tested was high (>100uM) in this assay, which increases number of actives and potential artifacts. An AlphaScreen counterscreen is highly recommended to be run against any putative actives to eliminate non-specific artifacts. Alternatively, one can use other AlphaScreen assays in PubChem to filter out promiscuous hits.
[1] Lee, J. et al. Distinct binding modes specify the recognition of methylated histone H3K4 and H4K20 by JMJD2A-tudor. Nat Struct Mol Biol. 15(1); 109-11. 2008. PMID: 18084306
[2] Yasgar, et al. Compound Management for Quantitative High-Throughput Screening. JALA. 2008 Apr;13(2):79-89. PMID: 18496600
[3] Inglese, et al. Quantitative high-throughput screening: a titration-based approach that efficiently identifies biological activities in large chemical libraries. Proc Natl Acad Sci. 1;103(31):11473-8. 2006. PMID: 16864780
[4] Quinn et al. A homogeneous method for investigation of methyl-dependent protein-protein interactions in epigenetics. Nucleic Acids Res., 38(2):e11. 2010. PMID: […]
[5] Baell,Holloway. New substructure filters for removal of pan assay interference compounds (PAINS) from screening libraries and for their exclusion in bioassays. J Med Chem. 53(7):2719-40. 2010. PMID: 20131845
NIH Molecular Libraries Probe Production Network [MLPCN]
NIH Chemical Genomics Center [NCGC]
Structural Genomics Consortium (SGC)
To each well of a 1,536w plate, 2ul of JMJD2A-Tudor (final 100nM) and 1ul biotinylated histone peptide methylated at Lys4 [b-H3(1-18)K4me3] (final 50nM) were added in 1x PBS buffer, pH 7.4, containing 0.01% Tween-20, using a nanoliter dispenser. Formation of a protein-peptide complex proceeded at room temperature for 30 min. A Kalypsys pin-tool transferred 23nl of library compound solution in DMSO to each well. Following a 30 min incubation of the protein-peptide complex with compounds at room temperature, a mixture of 40 µg/mL each streptavidin-coated donor and nickel chelate acceptor AlphaScreen beads (final 10 µg/mL) was added in a 1ul dispense for a final volume of 4ul, followed by a brief centrifugation (1000 rpm, 1 min). Plates were incubated protected from the light for 20 min at room temperature. Microplates were then read on an EnVision multilabel plate reader using the 1,536 plate HTS AlphaScreen aperture (excitation time 80 ms, measurement time 240 ms).
In general terms: qHTS replaces the single test concentration by a dilution series.
With `CC(C)c1ccc(OCC(O)Cn2cnc3ccccc32)cc1` (configuration not stated), the Potency entry is “inactive”.

Take `Cc1cccc(C(=O)NCCc2nc3ccccc3n2Cc2ccccc2Cl)c1`: the Potency result was “inactive”.

As to `O=C(O)C1OC(C(=O)O)C2C1C(F)(F)C2(F)F` (configuration not stated), the Potency was 28.2 µM (active).

For the compound `CC1=C(c2ccc(C)cc2)S(=O)(=O)NC1=NCCCN1CCN(c2cc(C)ccc2C)CC1`, the Potency result was “inactive”.

For the compound `CCc1ccccc1N(CC(=O)NCC1CCCO1)C(=O)CCC(=O)Nc1nccs1` (configuration not stated), the Potency is 25.1 µM (active).

Consider `Fc1ccc(-c2nn(-c3ccccc3Cl)c3c2cnc2ccccc23)cc1`, for which the Potency result is “inactive”.

On to `C/C=C/c1ccc(OCC(=O)NNC(=O)CN(C)S(=O)(=O)c2ccc(C)cc2)c(OC)c1`, for which the Potency entry was “inactive”.

Turning to `COc1ccc(OC)c(Nc2nc(-c3ccc(O)c(O)c3)cs2)c1`, the Potency is 10 µM (active).

Turning to `COc1ccccc1C(=O)NCCn1cc(SCc2ccccc2Cl)c2ccccc21`, the Potency entry was “inactive”.

Take `COCCCn1c(SCC(=O)Nc2ccccc2)nnc1-c1ccncc1`: the Potency entry is “inactive”.

With `COc1cccc(NC(=O)CN2C(=O)c3ccccc3Sc3ncccc32)c1`, the Potency entry is “inactive”.

In the case of `Cc1cccc(Cc2c(C)nc3nc(SCc4ccccc4Cl)nn3c2C)c1`, the Potency entry is “inactive”.

Take `Cc1ccc2[nH]c(C)c(CCNC(=O)NC3CCCCC3)c2c1`: the Potency entry is “inactive”.

As for `COc1ccc(OC)c(-c2csc(NC(=O)C3=NNC(=O)CC3)n2)c1`, the Potency entry is “inactive”.

Regarding `COc1ccc(SCc2cc(=O)c3ccc(C)c(C)c3[nH]2)cc1`, the Potency result was “inactive”.

Turning to `COc1ccc(OCC(=O)OCCN(C)C)cc1`, the Potency entry is “inactive”.

As for `COc1ccc(Cl)cc1N(C)C(=O)c1cc2c(=O)oc3ccc(C)cc3c2s1`, the Potency result was “inactive”.

On to `CC1Cc2cc(/C(O)=C3\C(=O)C(=O)N(Cc4cccnc4)C3c3ccccc3F)ccc2O1` (configuration not stated), for which the Potency result is “inactive”.

With `COc1ccccc1CNC(=O)Cn1nc(C)c2nn(-c3ccc(Cl)cc3)c(C)c2c1=O`, the Potency entry was “inactive”.

With `CCc1c(Nc2ccccc2C)nc(N)[nH]c1=O`, the Potency result was “inactive”.

Take `COc1ccc(Nc2ncc(C(=O)Nc3cc(C)ccc3OC)c3ccccc23)cc1`: the Potency entry is “inactive”.

Take `CCOc1ccc(Nc2nc(Cl)nc(N3CCN(c4ccc(OC)cc4)CC3)n2)cc1`: the Potency is 44.7 µM (active).

As for `Cc1ccc(Nc2ccccc2N)cc1`, the Potency was 44.7 µM (active).

In the case of `O=C(Nc1ccc(-n2ccnc2P(=O)(O)c2ccccc2)cc1)c1ccccc1Br`, the Potency is 8.91 µM (active).

With `COc1ccc(Cl)cc1NC(=O)CCS(=O)(=O)c1cc2c(cc1C)NC(=O)CO2`, the Potency result was “inactive”.

As to `NS(=O)(=O)c1ccc(NC(=O)COc2ccc(S(=O)(=O)NC3CCCCC3)cc2)cc1`, the Potency result was “inactive”.

Take `CCCCCCCCOC1OC(CO)C(O)C(O)C1NC(C)=O` (configuration not stated): the Potency is 79.4 µM (active).

Turning to `Cc1cc(C)nc(S/C=C/C(=O)c2ccccc2)n1`, the Potency entry is “inactive”.

For the compound `COc1ccc(OC)c(NC(=O)CN(C)CCOc2ccc(Br)cc2)c1`, the Potency result is “inactive”.

For `CCC(=O)Nc1nnc(S(=O)(=O)N2CCCc3ccccc32)s1`, the Potency result was “inactive”.

Consider `CC(=O)N1CCc2cc(S(=O)(=O)NC(Cc3ccccc3)C(=O)NCc3ccc(C)cc3)ccc21` (configuration not stated), for which the Potency result is “inactive”.

Turning to `CCCCCn1c(=O)[nH]c2cc(C(=O)NCCN(C)CCCC)ccc2c1=O`, the Potency entry was “inactive”.

For `CCc1ccc(-c2cc(C(=O)NN3CCN(C)CC3)c3ccccc3n2)cc1`, the Potency entry is “inactive”.

Consider `COc1ccc(-c2ccc(CNCCCN3CCOCC3)o2)cc1Cl`, for which the Potency entry is “inactive”.

In the case of `CCc1nnc(NC(=O)C2CC(=O)N(c3ccc4c(c3)OCCO4)C2)s1` (configuration not stated), the Potency is 25.1 µM (active).

As for `COc1ccc(C)cc1-n1nnnc1SCc1nc2ccccc2c(=O)[nH]1`, the Potency result was “inactive”.

As to `COc1cnc(-c2ccccn2)nc1Oc1ccc(C(C)(C)C)cc1`, the Potency is 31.6 µM (active).

With `CCOc1ccc(C(=O)CCN2CCOCC2)cc1`, the Potency entry is “inactive”.

`COc1ccc(N2C(=O)CC(SC(C)C)C2=O)cc1` (configuration not stated): the Potency entry is “inactive”.

For the compound `Cc1ccccc1NC(=O)CSC(=O)c1ccccc1`, the Potency is 89.1 µM (active).

`CCOC(=O)c1ccc(NC(=O)C2CC(=O)Nc3nc4ccccc4n32)cc1` (configuration not stated): the Potency entry was “inactive”.

As for `COc1ccc(Cn2ccnc2SCC(=O)NCc2ccco2)cc1`, the Potency result is “inactive”.

In the case of `COc1ccc(-n2c(SC)nc3sc4c(c3c2=O)CCN(C(C)=O)C4)cc1`, the Potency result is “inactive”.

As to `CCCCOc1ccc(C(=O)N2CC(=O)Nc3ccc(Br)cc3C2c2ccc(F)cc2)cc1` (configuration not stated), the Potency result was “inactive”.

Take `C=CCNCCCCOc1ccccc1`: the Potency entry is “inactive”.

Take `COc1ccccc1C1C(C(=O)N2CCCCC2)=C(C)Nc2nc3ccccc3n21` (configuration not stated): the Potency entry was “inactive”.

`Cn1nnnc1SCC(=O)N1CCN(Cc2ccccc2)CC1`: the Potency entry was “inactive”.

Turning to `Nc1cc(N)nc(SCc2ccc(Cl)cc2)n1`, the Potency entry was “inactive”.

In the case of `CCOc1ccc(CNC(=O)c2cc(-c3ccc(Cl)s3)nc3ccccc23)cc1`, the Potency entry is “inactive”.

`CCNC(=O)Cn1nc(C)n2c(cc3c(OC)cccc32)c1=O`: the Potency entry is “inactive”.

With `Cc1cccc(C(=O)Nc2ccc(-c3nc4ncccc4o3)cc2C)c1`, the Potency entry is “inactive”.

Regarding `Cc1cccc(C(=O)Nc2ccc(-c3nc4ccccc4s3)c(C)c2)c1`, the Potency result is “inactive”.

For `COc1ccc(N(C)C(=O)C2CCN(S(=O)(=O)c3cc(Br)cc4c3N(C(C)=O)CC4)CC2)cc1`, the Potency result was “inactive”.

For the compound `Cc1ccc(NC(=S)Nc2ncccc2C)c(C)c1`, the Potency was 56.2 µM (active).

In the case of `COc1ccc(-c2cc(=O)oc3cc(OCC(=O)N[C@@H](Cc4c[nH]c5ccccc45)C(=O)O)ccc23)cc1`, the Potency entry was “inactive”.

As for `COc1ccc(C(=O)COC(=O)c2ccc3ccccc3n2)cc1`, the Potency entry is “inactive”.

As for `Nn1c(SCC(=O)Nc2nccs2)nnc1-c1ccco1`, the Potency result is “inactive”.

Turning to `COc1ccc(OCc2ccc(-c3nc4ccccc4c(=O)n3N)o2)cc1`, the Potency entry is “inactive”.

Consider `CCOc1ccc(/C=C(/C#N)c2nnc(N3CCOCC3)n2-c2ccccc2)cc1OC`, for which the Potency entry is “inactive”.

In the case of `CCOC(=O)N1CCc2c(sc3c2c(=O)n(-c2ccc(CC)cc2)c(=O)n3C)C1`, the Potency entry was “inactive”.

Consider `CC(C(=O)O)n1cnc2sc3c(c2c1=O)CCCC3` (configuration not stated), for which the Potency result is “inactive”.

With `CCCCOC(=O)/C(C#N)=C/c1ccc(-c2cccc(C(F)(F)F)c2)o1`, the Potency entry is “inactive”.

On to `CCC(=O)N1CCc2cc(S(=O)(=O)NC(Cc3ccccc3)C(=O)NCc3ccccc3)ccc21` (configuration not stated), for which the Potency result was “inactive”.

As to `CC(=NNC(=S)N1CCCCCC1)c1ccccn1`, the Potency was 11.2 µM (active).

In the case of `CCc1cccc(NC(=O)Cn2nc(CC)n3c(cc4cc(C)ccc43)c2=O)c1`, the Potency result was “inactive”.

Take `Cc1nn(C)c(C(=O)NNC(=S)NC2CCCCC2)c1Cl`: the Potency entry was “inactive”.

Turning to `COc1cccc(CNC(=O)c2ccc3c(c2)N(Cc2ccc(C(F)(F)F)cc2)C(=O)c2ccccc2S3)c1OC`, the Potency result was “inactive”.

With `COc1cc(NC(=O)CCn2nc(C)cc2C)cc(OC)c1OC`, the Potency entry was “inactive”.

On to `COc1ccc2sc(N(CCCN(C)C)C(=O)c3ccc(S(=O)(=O)N(C)C4CCCCC4)cc3)nc2c1`, for which the Potency was 56.2 µM (active).

As to `CC(C)C1N=C2c3ccccc3N=C(SCC(=O)c3ccc(O)c(O)c3)N2C1=O` (configuration not stated), the Potency was 3.16 µM (active).

As to `COc1ccc(-c2nc(C)c(CCNC(=O)c3ccc(C(F)(F)F)cc3)s2)cc1OC`, the Potency result is “inactive”.

Regarding `COc1ccc(-n2cnc3cc(NCc4ccco4)ccc32)cc1`, the Potency is 50.1 µM (active).
